From the supplement of paper PMC10646978 come the findings set out here.

± gives the standard deviation.

The test system of one assay is RAW-Dual (murine macrophage reporter line). Kind of assay: IRF reporter (Lucia luciferase) activity fold change vs agonist alone; higher = enhanced IRF activity. Particulars: modulator concentration 10 µM; agonist: LPS 0.1 ug/mL. A digest of the protocol: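 In 384-well plates holding 50 000 RAW-Dual murine macrophage reporter cells per well, compound at 10 μM final was pre-incubated for 1 hour at 37 °C, after which a PRR agonist was added overnight. Supernatant SEAP read with QUANTI-Blue at 620 nm absorbance reported NF-κB, and Lucia luciferase read with QUANTI-Luc luminescence reported IRF. Fold change values come from dividing each reporter signal by the mean of agonist-only control wells on the same plate, averaged over replicate plates with propagated errors.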
With `O=c1n(CCNS(=O)(=O)Cc2ccccc2)nc(C2CC2)n1-c1ccccc1`, the IRF reporter was 1.26 ± 0.08.
Same read-out and setting: the value for `O=[N+]([O-])c1ccc(OCC(O)CN2CCN(c3ccccc3)CC2)cc1` (stereo not given) was 1.42 ± 0.19; that for `CCc1ccccc1Nc1nc(-c2sc(NC(C)=O)nc2C)cs1` was 1.3 ± 0.3; that for `COc1cc2c(cc1Cc1cccc(Cl)c1F)c(=O)c(C(=O)O)cn2[C@H](CO)C(C)C` was 1.13 ± 0.12.
The same measure, in the same setting: as for `NC(=O)c1ncn(C2OC(CO)C(O)C2O)c1O` (stereo not given), the figure is 1.32 ± 0.16; as for `CCOC(=O)C1=C(C)NC(C)=C(C(=O)OC)C1c1ccc(C)cc1` (stereo not given), 0.914 ± 0.039; as for `CN1CCN(C2=C(Cl)C(=O)N(c3ccc(Cl)c(Cl)c3)C2=O)CC1`, 1.54 ± 0.28.
Same read-out and setting: as for `CCC1(C)CC(CCN)(c2ccc(C)cc2)CCO1` (stereo not given), the figure is 0.904 ± 0.06; as for `Cc1ccc(NC(Nc2ccc(C)cc2)=C(C(Cl)=C(Cl)Cl)[N+](=O)[O-])cc1`, 1.29 ± 0.14; as for `O=C(Nc1cc2c(cc1Cl)OCCO2)c1cc(Cl)ccc1O`, 1.26 ± 0.16.
Consider `Cl.O=C1Cc2cc(CCN3CCN(c4nsc5ccccc45)CC3)c(Cl)cc2N1`, for which the IRF reporter is 1.24 ± 0.24.
Same read-out and setting: the value for `O=S(=O)(c1ccc(F)cc1)N1CCC(c2nc3ccccc3[nH]2)CC1` was 1.01 ± 0.093.
As to `COc1ccc(C=NNc2nc(-c3ccccc3)cc(-c3ccc(Br)cc3)n2)c(OC)c1`, the IRF reporter was 1.08 ± 0.12.
On the same count and under the same terms, as for `CCc1nc(N)nc(N)c1-c1ccc(Cl)cc1`, the figure is 0.974 ± 0.07; as for `Cc1c(F)cc(C(=O)NC2CC2)cc1-c1ccc(C(=O)NCC(C)(C)C)cn1`, 0.808 ± 0.18; as for `COC(=O)C1=C(C)NC(C)=C(C(=O)OC)C1c1ccccc1[N+](=O)[O-]`, 0.585 ± 0.035.
On the same count and under the same terms, the value for `O=c1[nH]c(=O)n([C@H]2C[C@H](O)[C@@H](CO)O2)cc1I` was 0.992 ± 0.069.
Consider `O=[N+]([O-])c1ccc(C=Nc2sc3c(c2-c2nc4ccccc4s2)CCCC3)cc1`, for which the IRF reporter is 1.2 ± 0.12.
Still for that read-out and setting: the value for `COc1cc2nc(N3CCN(C(=O)C4COc5ccccc5O4)CC3)nc(N)c2cc1OC.CS(=O)(=O)O` (stereo not given) was 1.44 ± 0.33; that for `O=C(c1ccc(Cl)cc1)c1ccc(N2CCCCC2)c([N+](=O)[O-])c1` was 1.27 ± 0.27.

Still in this assay, the particulars now being: modulator concentration 10 µM; agonist: MPLA […].
In the case of `Nc1nc(=O)n([C@@H]2CS[C@H](CO)O2)cc1F`, the IRF reporter is 0.836 ± 0.21.
Same read-out and setting: as for `C1=C(c2ccccc2)Nc2nnnn2C1c1ccccc1` (stereo not given), the figure is 1.46 ± 0.36; as for `CCN(Cc1ccncc1)C(=O)C(CO)c1ccccc1` (stereo not given), 0.932 ± 0.08; as for `CCN(CC)c1ccc(C=NNC(=O)c2ccc(O)cc2)c(O)c1`, 0.758 ± 0.12.
Still for that read-out and setting: the value for `CC(C(=O)O)c1ccc(C(=O)c2cccs2)cc1` (stereo not given) was 1.23 ± 0.14.
Same read-out and setting: as for `O=C(Oc1ccc2ccccc2c1)c1ccccc1`, the figure is 1.12 ± 0.11.
`CN1CCN(C(CNC(=O)c2ccccc2Br)c2ccc(F)cc2)CC1` (stereo not given): the IRF reporter is 0.936 ± 0.34.
The same measure, in the same setting: as for `O=C(O)CSCC(=O)NC1CCSC1=O` (stereo not given), the figure is 1.5 ± 0.15; as for `COc1ccc(C2CC(=O)C(=Cc3c[nH]c4ccccc34)C(=O)C2)cc1` (stereo not given), 1.1 ± 0.13.
Still for that read-out and setting: the value for `O=C(NC(=S)Nc1ccccc1C(F)(F)F)c1cccc(I)c1` was 1.09 ± 0.14.
The same measure, in the same setting: the value for `CC(=O)N1CCC(C(=O)NCc2cccnc2-c2cnn(C)c2)CC1` was 1.15 ± 0.25.
Turning to `Nc1cccc(O)c1`, the IRF reporter worked out at 0.938 ± 0.11.
The same measure, in the same setting: the value for `Cc1cccc(C(=O)N2N=C(c3ccccc3)CC2(O)C(F)(F)F)c1` (stereo not given) was 1.79 ± 0.12; that for `O=C(O[C@H]1C[C@H]2CC3C[C@@H](C1)N2CC3=O)c1c[nH]c2ccccc12` was 0.912 ± 0.084.
The same measure, in the same setting: as for `CC1=NN(c2ccc(C(=O)O)cc2)C(=O)C1=Cc1ccc(-c2cc(C)c(C)cc2[N+](=O)[O-])o1`, the figure is 0.92 ± 0.23; as for `Cl.Cl.Fc1ccc(C(c2ccc(F)cc2)N2CCN(CC=Cc3ccccc3)CC2)cc1`, 1.1 ± 0.16.
As for `Cc1ccc(C(=O)NC(=Cc2ccccc2)C(=O)NCCCn2ccnc2)cc1`, the IRF reporter was determined as 1.12 ± 0.074.
Same read-out and setting: as for `Cc1cc(C(=O)N2CCC(Oc3cccc4cccnc34)CC2)n(C)n1`, the figure is 1.13 ± 0.18; as for `COc1cc2ccc(=O)oc2cc1O`, 0.946 ± 0.12.
The same measure, in the same setting: as for `COc1ccc(C(=O)Nc2cc(C)nc3c(C)cc(C)cc23)cc1OC`, the figure is 0.746 ± 0.07.
The same measure, in the same setting: the value for `O=c1n(CCNS(=O)(=O)Cc2ccccc2)nc(C2CC2)n1-c1ccccc1` was 1.22 ± 0.1; that for `O=[N+]([O-])c1ccc(OCC(O)CN2CCN(c3ccccc3)CC2)cc1` (stereo not given) was 1.15 ± 0.15; that for `CCc1ccccc1Nc1nc(-c2sc(NC(C)=O)nc2C)cs1` was 1.42 ± 0.26.
For `COc1cc2c(cc1Cc1cccc(Cl)c1F)c(=O)c(C(=O)O)cn2[C@H](CO)C(C)C`, the IRF reporter came out at 0.848 ± 0.079.
On the same count and under the same terms, the value for `NC(=O)c1ncn(C2OC(CO)C(O)C2O)c1O` (stereo not given) was 1.46 ± 0.2.
On to `CCOC(=O)C1=C(C)NC(C)=C(C(=O)OC)C1c1ccc(C)cc1` (stereo not given), for which the IRF reporter turned out to be 1.34 ± 0.087.
On the same count and under the same terms, as for `CN1CCN(C2=C(Cl)C(=O)N(c3ccc(Cl)c(Cl)c3)C2=O)CC1`, the figure is 1.24 ± 0.21.
Same read-out and setting: the value for `CCC1(C)CC(CCN)(c2ccc(C)cc2)CCO1` (stereo not given) was 0.843 ± 0.083.
Same read-out and setting: as for `Cc1ccc(NC(Nc2ccc(C)cc2)=C(C(Cl)=C(Cl)Cl)[N+](=O)[O-])cc1`, the figure is 1.33 ± 0.16; as for `O=C(Nc1cc2c(cc1Cl)OCCO2)c1cc(Cl)ccc1O`, 1.45 ± 0.23.
For `Cl.O=C1Cc2cc(CCN3CCN(c4nsc5ccccc45)CC3)c(Cl)cc2N1`, the IRF reporter was found to be 1.01 ± 0.076.
With `O=S(=O)(c1ccc(F)cc1)N1CCC(c2nc3ccccc3[nH]2)CC1`, the IRF reporter came out at 0.997 ± 0.15.
The same measure, in the same setting: the value for `COc1ccc(C=NNc2nc(-c3ccccc3)cc(-c3ccc(Br)cc3)n2)c(OC)c1` was 1.08 ± 0.17; that for `CCc1nc(N)nc(N)c1-c1ccc(Cl)cc1` was 0.865 ± 0.075.
The same measure, in the same setting: as for `Cc1c(F)cc(C(=O)NC2CC2)cc1-c1ccc(C(=O)NCC(C)(C)C)cn1`, the figure is 0.932 ± 0.088; as for `COC(=O)C1=C(C)NC(C)=C(C(=O)OC)C1c1ccccc1[N+](=O)[O-]`, 0.414 ± 0.038; as for `O=c1[nH]c(=O)n([C@H]2C[C@H](O)[C@@H](CO)O2)cc1I`, 0.967 ± 0.15.
On the same count and under the same terms, as for `O=[N+]([O-])c1ccc(C=Nc2sc3c(c2-c2nc4ccccc4s2)CCCC3)cc1`, the figure is 0.93 ± 0.089.
In the case of `COc1cc2nc(N3CCN(C(=O)C4COc5ccccc5O4)CC3)nc(N)c2cc1OC.CS(=O)(=O)O` (stereo not given), the IRF reporter was found to be 1.97 ± 0.15.
Same read-out and setting: the value for `O=C(c1ccc(Cl)cc1)c1ccc(N2CCCCC2)c([N+](=O)[O-])c1` was 1.33 ± 0.27.
